“And” between values parts separate entries of the source, which are not always exact repeats. Identical values can stand only once. This is part of a sample that, as a whole, favours compounds with a hit. Of some 83,000 tested, about 20% had one in any assay.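 Results are percent growth after 48 hours of single-concentration exposure. 100 means growth as in untreated cells, lower positive values show inhibition; negative values down to -100 show cell death.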 The source made the active and inactive calls. How the source made its calls: active means growth percent below 10; inactive means the rest.
Test system: MDA-MB-468 breast
Assay: NCI-60 one-dose screen, 48 h (100 = growth as untreated, 0 = no growth, -100 = all killed)
Details: 10 µM unless noted

Structure (SMILES) | growth
CC(C)(C)Nc1nc2c(OCCc3ccccc3)cccn2c1-c1ccc([N+](=O)[O-])cc1 | -19.5% (active)
COc1cc(C)ccc1Oc1nc(Nc2ccc(N3CCOCC3)cc2)ncc1N=Cc1cc(C(F)(F)F)cc(C(F)(F)F)c1 | 71% (inactive)
C=CCn1c(SCC(=O)Nc2cccc(C(=O)/C=C/c3ccccc3Cl)c2)nc2ccccc2c1=O | 98.1% (inactive)
CCOC(=O)c1cc(CC)sc1NC(=O)CC(C)=O | 57.2% (inactive)
O=C(CCN1C(=O)/C(=C/c2ccc(O)cc2)SC1=S)Nc1ccccc1 | 100% (inactive)
CCOC(=O)c1ccc(Nc2sc(C(=O)c3cccc([N+](=O)[O-])c3)c(N)c2C#N)cc1 | 4.24% (active)
O=C(Nc1ccc(Cl)c(Cl)c1)Nc1ccccc1O | 0.995% (active)
COc1ccc(/C=C2\CCCC3=C2N=C2SC(C)=CN2C3c2ccc(OC)cc2)cc1 (stereo not given) | 85.1% (inactive)
COc1ccc2c(c1)OC1=C(C(=O)OC1)C2c1cc(OC)c(OC)c(OC)c1 (stereo not given) | -5.94% (active)
CC(C)Sc1nc(NNC(N)=S)c(C#N)c(-c2ccc(F)cc2)n1 | 98.4% (inactive)
CCCCCCCO | 96.4% (inactive)
Cc1ccc(S(=O)(=O)OC[C@@]2(C)CC[C@]3(C)CC[C@]4(C)C(=CC[C@@H]5[C@@]6(C)CCCNC(C)(C)[C@@H]6CC[C@]54C)[C@@H]3C2)cc1 | -85.5% (active)
Cc1ccc(NC(=O)c2ccc(CN3CCN(C)CC3)c(C(F)(F)F)c2)cc1Oc1ccc(-c2[nH]nc3ncnc(N)c23)cc1 | 117% (inactive)
COC(=O)c1ccc(C)cc1 | 105% (inactive)
O=S(=O)(Oc1ccc(-c2cn3ccoc3n2)cc1)C1CCCCC1 | 92.3% (inactive)
CN(C)CC(C)(C)C(=O)/C=C/c1ccccc1 | -49% [25 µM] (active)
OCCN1CCN(CC/C=C2\c3ccccc3Sc3ccc(Cl)cc32)CC1 | -97.1% (active)
CCCCCCCCCCCCCCCCCCNC(=O)[C@H]1CSC(c2ccc(OC)cc2O)N1 (stereo not given in full) | 115% (inactive)
O=C(CCc1nnc2sc(-c3ccccc3)nn12)c1nc2ccccc2[nH]1 | 87.3% (inactive)
CCc1ccc(OCc2ccccc2C(=O)Nc2ccc3nc(C)cc(N)c3c2)cc1 | -58.4% (active)

Structure (SMILES) | growth
CC(C)(C)n1nnnc1C(Nc1nccs1)c1cc2cccc3ccc4cccc1c4c32 (stereo not given) | -35.2% (active)
COc1ccc(-c2ccc(-c3ccc(C(=N)N)nc3)s2)cc1 | -69.9% (active)
O=NN(CCCl)C(=O)NCc1ccc(-c2ccc(CNC(=O)N(CCCl)N=O)cc2)cc1 | 101% (inactive)
CCCNc1nc(SC)nc(-c2cccc(N)c2)c1C#N | 114% (inactive)
CNC(=O)Nc1ccc(-c2ccc3ncnc(Nc4cccc(Cl)c4)c3c2)cc1 | -29.2% (active)
Cc1ccc(NCCN(C)CC(C)O)c2c(=O)c3ccc(Cl)cc3sc12 (stereo not given) | -2.72% (active)
CCCCCCCCCCCC[n+]1ccccc1 | -23.6% (active)
CC1=CC2c3oc(-c4ccccc4)c(C(=O)c4ccccc4)c3CNC2C=C1 (stereo not given) | 97.7% (inactive)
Cc1ccc2c(-c3cc(-c4ccccc4)nc(N)c3C#N)cc(=O)oc2c1 | 103% (inactive)
COc1cccc(-c2nn(-c3ccccc3)cc2-c2ccnc(NCCCNS(=O)(=O)c3ccc(Br)cc3)c2)c1 | 35.5% (inactive)
CC(=O)CC(=O)SC1=NCCS1 | 124% (inactive)
CC1=C(C(=O)OCc2ccccc2)C(c2ccc3c(c2)OCO3)n2c(nc3ccccc32)N1 (stereo not given) | 15.8% (inactive)
C=CCn1c(SCC(=O)Nc2ccc(C(=O)/C=C/c3cccc([N+](=O)[O-])c3)cc2)nnc1-c1c[nH]c2ccccc12 | 81.9% (inactive)
COc1cc2c(cc1-c1c(C)noc1C)ncc1nc(C3CCOCC3)n(C3CCC(OC(F)F)CC3)c12 (stereo not given) | 40.9% (inactive)
COC(=O)c1nc(-c2ccc(C)cc2)oc1S(=O)(=O)N1CCN(c2oc(-c3ccccc3)nc2C#N)CC1 | 93.9% (inactive)
Cn1ccnc1C(=O)/C=C/c1ccc(CC(=O)Nc2ccc(Cl)cc2)cc1 | -15.4% (active)
CCOC(=O)C1=C(C)N=C2Sc3ccccc3N2C1c1ccccc1 (stereo not given) | 74.8% (inactive)
CCCCCCCCCCCCCCCC[N+]1(C)CCOCC1 | -50.9% (active)
COc1ccc(S(=O)(=O)N2CCN(C)CC2)cc1NC(=O)c1[nH]c(C)c2c1CCCCC2=O | 39.8% (inactive)
O=C(O)C1C2CCC1C(O)C2 (stereo not given) | 97.7% (inactive) and 110% (inactive)

— PubChem BioAssay (NCI)
